Bioassay records deposited in PubChem by National Center for Advancing Translational Sciences (NCATS).
Shown are actives, neighbours in structure and some others; about 21% of the full set was active somewhere.
NS1 inh – influenza NS1 inhibition. Potency, µM (highest dose often 46.1 µM). 0.4% of 270,000 active. AID 2326; calls by dose curve; note: actives are rising curves; nearly all actives have a fitted effect of over 50% in size
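In this qHTS, NS1 from influenza A is expressed in budding yeast, where it slows growth. Cells are switched from glucose to 2% galactose medium (pH 6.0, -URA), treated with compound, and growth recovery is read at OD600.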
Cycloheximide cs – affects cycloheximide protein synthesis inhibition readout, counter-screen. cell reporter, cycloheximide protein synthesis inhibition counterscreen. 12% of 300,000 active. max response, %; in the data active = max response mostly above about 13%, no sharp cut-off; inactive = mostly below about 14%; note: read at 38.3 µM for the half of the compounds with a filed dose
Pf growth 96h – P. falciparum growth inhibition at 96 hours; P. falciparum luciferase reporter growth, 96 h; Potency, µM (highest dose often 28.7 µM), most hits filed as inhibitors; 6.9% of 320,000 active; AID 504834
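P. falciparum expressing integrated firefly luciferase grown in erythrocytes (2% hematocrit, 0.05% parasitemia final) with compounds for 96 hours at 37 C, 5% CO2. Growth inhibition read as loss of luminescence after adding luciferase detection reagent.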
Pf growth 48h – P. falciparum growth inhibition at 48 hours (one generation); P. falciparum luciferase growth in erythrocytes, 48 h; Potency, µM (highest dose often 28.7 µM), actives largely listed as inhibitors; 5.9% of 310,000 active
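Here the parasites carry a stable luciferase gene and grow inside erythrocytes in Albumax-based RPMI medium with compound for one erythrocytic cycle. Activity is scored as loss of luminescent signal.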
Sm TGR block – inhibitors of Schistosoma mansoni thioredoxin glutathione reductase. Q962Y6. purified TGR, DTNB reduction, TNB absorbance 405 nm. Potency, µM (doses to about 114 µM), hits mostly inhibitors. 3% of 360,000 active. AID 485364; note: nearly all actives have a fitted effect of over 60% in size
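First, TGR (20 nM dispensed) and NADPH were mixed with compound. Second, a 15 min room-temperature incubation followed. Third, further NADPH and then DTNB were added to start the reaction. Finally, TNB absorbance was monitored kinetically.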
Shiga inhibitor – inhibitors of Shiga toxin in Vero cells; Vero cells, Shiga toxin protein synthesis inhibition reporter; inhibition, % at 38.7 µM; 9.2% of 290,000 active; in the data active = inhibition mostly above about 28%, no sharp cut-off; inactive = mostly below about 43%
Each line names hits and unclear results; the compound was inactive in the other large screens. Unless noted, calls come from the whole dose curve; as a rule, active = well fitted curve in the direction sought with a large enough effect; inconclusive = small, poorly fitted or top-dose-only effect, or another doubt; inactive = no such curve, though single readings can be large; an effect the other way counts as inactive or inconclusive.

CC(Oc1ccccc1)C(=O)NC1=NCCS1 (stereo not drawn)	Cycloheximide cs 38, Pf growth 96h inconclusive, Shiga inhibitor 80
COc1ccc(S(=O)(=O)Nc2cc3c(cc2N2CCOCC2)n(C)c(=O)n3C)cc1	none (no result: NS1 inh, Cycloheximide cs, Pf growth 96h, Pf growth 48h, Shiga inhibitor)
CCCN(CCC)Cc1c(C(=O)N/N=C/c2ccncc2)nnn1-c1nonc1N	none
CC(=O)c1ccc2noc(-c3ccccc3)c2c1	none
COCCn1c(SCC(=O)c2ccc(OC)cc2)nc2cc(C(=O)NC3CCCC3)ccc2c1=O	none (no result: NS1 inh, Cycloheximide cs, Pf growth 96h, Pf growth 48h, Shiga inhibitor)
COc1ccc(Cc2nc3ccccc3n2C)cc1	none (no result: NS1 inh)
Cc1ccc(-c2cc(C(=O)N3CCCCC3)c3ccccc3n2)cc1C	Cycloheximide cs 23 (no result: NS1 inh)
COC(=O)C1=CN(C2CC2)C=C(C(=O)OC)C1c1ccccc1OC	Pf growth 48h 12µM
CCCCn1c(N)c(N(CC)C(=O)C2CCC2)c(=O)[nH]c1=O	none (no result: NS1 inh, Cycloheximide cs, Shiga inhibitor)
c1ccc(-c2ccccc2-c2nc(-c3cccnc3)no2)cc1	Pf growth 48h inconclusive (no result: Pf growth 96h)
Cc1cc2nc(-c3ccc[nH]c3=O)n(Cc3ccc(F)cc3)c2cc1C	Cycloheximide cs 11.6
Cc1ccc(SCC(c2ccccc2)N2CCN(CC(C)C)CCC2=O)cc1 (stereo not drawn)	Cycloheximide cs 42.5, Shiga inhibitor 89.1 (no result: NS1 inh, Pf growth 96h, Pf growth 48h, Sm TGR block)
C=CCn1c(SCc2n[nH]c(=S)n2-c2ccccc2)nnc1-c1ccccc1	Pf growth 96h 6.57µM
COc1ccc(NC(=O)CCCn2c(=O)[nH]c3ccccc3c2=O)cc1	Pf growth 48h 2.3µM
CC1=CC(=O)C2=C(C)CC(O)C3C(C)C(=O)OC3C12 (stereo not drawn)	Pf growth 96h 13µM
Cc1cccc(CS(=O)(=O)Cc2ccc(C(=O)O)o2)c1	Sm TGR block 25.1µM
CN1C(=O)/C(=C2\SC(=S)N(NC(=O)c3cccnc3)C2=O)c2ccccc21	Pf growth 96h 2.94µM
Fc1ccccc1-c1nc(-c2ccccc2)no1	Cycloheximide cs 40.3, Shiga inhibitor 67.9
ClCc1cc2ccccc2nc1Cl	Pf growth 48h inconclusive, Sm TGR block 31.6µM
COc1cccc(C(=O)N2N=C(c3ccccn3)CC2(O)C(F)(F)F)c1 (stereo not drawn)	Pf growth 96h inconclusive, Pf growth 48h inconclusive
COc1ccc(NC2CCCN(C(=O)CN3CCOC3=O)C2)cc1 (stereo not drawn)	Cycloheximide cs 38, Pf growth 96h inconclusive, Shiga inhibitor 62
c1ccc(-c2nnc(-c3ccco3)o2)cc1	Cycloheximide cs 43, Shiga inhibitor 115
COc1cccc(/C=N/NC(=O)c2ccc(=O)[nH]n2)c1O	Cycloheximide cs 29.9, Pf growth 48h 5.86µM, Shiga inhibitor 60.0
CCOc1ccc(Oc2cc(N)cc([N+](=O)[O-])c2)cc1	Pf growth 96h inconclusive, Shiga inhibitor 53.0 (no result: NS1 inh)
CC(=O)N1CCN(C(=O)COc2ccc3oc4c(c3c2)CCCC4)CC1	none (no result: NS1 inh, Cycloheximide cs, Shiga inhibitor)
COC(=O)c1c(N2C(=O)Nc3ccccc3N2O)sc2c1CCCC2	none
COc1cccc(/C=N/NC(=O)C[n+]2ccccc2)c1O	Pf growth 96h 5.86µM, Pf growth 48h inconclusive
CC(=O)Nc1ccc2c(COC(=O)CC3Sc4ccccc4NC3=O)cc(=O)oc2c1 (stereo not drawn)	none (no result: Sm TGR block)
O=C(Nc1ccc(Br)cn1)c1cccc(-c2cc3ccccc3oc2=O)c1	Cycloheximide cs 41, Shiga inhibitor 49
S=C(NCc1ccccn1)Nc1ccc(Br)cc1Cl	Cycloheximide cs 18, Shiga inhibitor 44
CCC(C)(C)NC(=O)/C=C/c1ccc(OC)c(S(=O)(=O)N2CCOCC2)c1	Pf growth 96h inconclusive
CC(C)Cn1c(=O)c(C(=O)N/N=C/c2cccc(F)c2)c(O)c2ccccc21	none
Cc1ccc(-n2nc3ccc(NC(=O)c4cc5ccccc5o4)cc3n2)cc1	none (no result: NS1 inh, Cycloheximide cs, Pf growth 96h, Pf growth 48h, Shiga inhibitor)
CCCc1nc2ccccc2n2cc3c(=O)n(C)c(=O)n(C)c3c12	none (no result: Cycloheximide cs, Pf growth 96h, Pf growth 48h, Sm TGR block, Shiga inhibitor)
Cc1ccn(CC(=O)N2CCCC(Nc3ccc(F)c(F)c3)C2)n1 (stereo not drawn)	Pf growth 48h inconclusive, Sm TGR block inconclusive
CCN(CC(=O)NCc1cccs1)C(=O)/C=C/c1cc(Br)ccc1OC(F)F	Pf growth 96h 10µM, Pf growth 48h inconclusive (no result: NS1 inh, Cycloheximide cs, Shiga inhibitor)
Cc1ccc(C(=O)NCC(=O)Nc2ncccc2C)s1	none (no result: NS1 inh, Cycloheximide cs, Shiga inhibitor)
COc1ccc(/C=N/NC(=O)c2nc(-c3ccccc3)cc(-c3ccccc3)n2)cc1O	Cycloheximide cs 29, Pf growth 96h inconclusive, Pf growth 48h inconclusive
O=C(Cc1cc(=O)[nH]c(=O)[nH]1)N1CCN(CCO)CC1	Sm TGR block 31.6µM
